The panel holds about 83,000 compounds, 20% with a hit somewhere; the sample as a whole holds those more often.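 Treatment: one concentration, 48 hours, 96-well format. Scoring: percent growth, with anything below 10 considered active.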 Unmarked numbers belong to inactive results. Active and inactive are the calls of the source.
How the values were obtained:
Experiment in all cases: NCI-60 one-dose screen, 48 h (100 = growth as untreated, 0 = no growth, -100 = all killed)
Settings in all cases: 10 µM unless noted
SK-MEL-2 melanoma = system: SK-MEL-2 melanoma
EKVX NSCLC = system: EKVX NSCLC
SN12C renal = system: SN12C renal
TK-10 renal = system: TK-10 renal
ACHN renal = system: ACHN renal
CAKI-1 renal = system: CAKI-1 renal
A498 renal = system: A498 renal
CCRF-CEM leukemia = system: CCRF-CEM leukemia
MOLT-4 leukemia = system: MOLT-4 leukemia
SR leukemia = system: SR leukemia
RPMI-8226 leukemia = system: RPMI-8226 leukemia
OVCAR-8 ovarian = system: OVCAR-8 ovarian
OVCAR-5 ovarian = system: OVCAR-5 ovarian
OVCAR-4 ovarian = system: OVCAR-4 ovarian
SK-OV-3 ovarian = system: SK-OV-3 ovarian
IGROV1 ovarian = system: IGROV1 ovarian
OVCAR-3 ovarian = system: OVCAR-3 ovarian
HS 578T breast = system: HS 578T breast
NCI/ADR-RES ovarian = system: NCI/ADR-RES ovarian
UO-31 renal = system: UO-31 renal

| SMILES | growth (SK-MEL-2 melanoma) | growth (EKVX NSCLC) | growth (SN12C renal) | growth (TK-10 renal) | growth (ACHN renal) | growth (CAKI-1 renal) | growth (A498 renal) | growth (CCRF-CEM leukemia) | growth (MOLT-4 leukemia) | growth (SR leukemia) | growth (RPMI-8226 leukemia) | growth (OVCAR-8 ovarian) | growth (OVCAR-5 ovarian) | growth (OVCAR-4 ovarian) | growth (SK-OV-3 ovarian) | growth (IGROV1 ovarian) | growth (OVCAR-3 ovarian) | growth (HS 578T breast) | growth (NCI/ADR-RES ovarian) | growth (UO-31 renal) |
| --- | --- | --- | --- | --- | --- | --- | --- | --- | --- | --- | --- | --- | --- | --- | --- | --- | --- | --- | --- | --- |
| O=C(NCc1ccc2c(c1)OCO2)NCC1CCCC(CNC(=O)NCc2ccc3c(c2)OCO3)C1 (stereo not given) | 109% | 106% | 102% | 101% | 105% | 89.6% | 95.3% | 85.1% | 92.9% | 95.2% | 102% | 100% | 108% | 96.1% | 99.1% | 106% | 108% | 97.1% | 104% | – |
| CC(CN)[C@@H]1CC[C@]2(CO)CC[C@]3(C)[C@H](CC[C@@H]4[C@@]5(C)CCC(N)C(C)(C)[C@@H]5CC[C@]43C)[C@@H]12 (stereo not given in full) | 81.6% | -44.7% (active) | 25.5% | 57.7% | 17.7% | 33.7% | 92.2% | -32.1% (active) | -35.1% (active) | – | – | -78.4% (active) | -51.4% (active) | -38.9% (active) | 103% | 62.2% | -84.2% (active) | 4.39% (active) | 53.6% | 0.963% (active) |
| O=C(Cn1nnc([N+](=O)[O-])n1)c1ccccc1 | 73.3% | 100% | 102% | 92% | 107% | 77.7% | 48.6% | 58.6% | 95.3% | 84.3% | – | 101% | 114% | 91.5% | 99.8% | 96.1% | 100% | 106% | 98.4% | – |
| C=C1C(=O)O[C@H]2[C@H]1CC/C(COC(=O)NCCCCCCCCNC(=O)OC/C1=C/CC[C@@]3(C)O[C@H]3[C@H]3OC(=O)C(=C)[C@@H]3CC1)=C\CC[C@@]1(C)O[C@@H]21 | -57.5% (active) | -82.4% (active) | -68.7% (active) | -97.9% (active) | -93.2% (active) | -90.1% (active) | -88.7% (active) | -47.3% (active) | -27.5% (active) | -37.6% (active) | -42.8% (active) | -51.2% (active) | -79.6% (active) | -82.9% (active) | 34.4% | -74.3% (active) | -94.1% (active) | 17.4% | 43.9% | – |
| O=C(CCl)Nc1ccc2c(Nc3cc(O)ccc3Cl)ncnc2c1 | -76.5% (active) | -53.8% (active) | -83.4% (active) | -66.9% (active) | -98.3% (active) | -86.1% (active) | 56.2% | -5.44% (active) | -24.4% (active) | -22.5% (active) | -45.9% (active) | -33.9% (active) | -74.7% (active) | – | -4.95% (active) | -71.2% (active) | -83.4% (active) | 4.71% (active) | -39.8% (active) | – |
| c1ccc(CNc2ccc3nc(CCC4CCCCC4)[nH]c3c2)cc1 | 82.8% | 75.7% | 62.8% | 84.2% | 87% | 66.7% | 42.7% | 59.2% | 51.2% | 80.8% | 47.9% | 72.3% | 63.4% | 47.5% | 86.8% | 53.5% | 63.9% | 80.9% | 61.8% | – |
| Cc1ccc(O)c(NC(=O)c2ccc(CNc3ccnc(C(F)(F)F)c3)cc2)c1 | 79.2% | 60.5% | 46.4% | 96.7% | 39% | 41.8% | 80.7% | 7.6% (active) | 25.1% | 36.4% | 15.2% | 69.6% | 76.9% | – | 82% | 51.4% | 140% | 85.4% | 50.3% | – |
| NNC(=S)N/N=C/c1ccccn1 | 59.6% | 31.6% | 30% | 46.9% | 17% | 14.2% | 70.4% | 12% | 12% | 5.56% (active) | 28.9% | 20% | 40.3% | 29.2% | 24.3% | 40.2% | 21.7% | 31.8% | 17.8% | – |
| N#CC(C#N)N=Nc1ccc(Cl)cc1Cl | 99.9% | 99.3% | 82.9% | 90.8% | 58.4% | 70.8% | 84.7% | 48.3% | 75.5% | 48.1% | 50.8% | 94% | 104% | 71.4% | 77% | 89.5% | 62% | 103% | 103% | – |
| CN1CCN(Cc2cc(NC(=O)c3cccc(C#Cc4cccc5[nH]nc(N)c45)c3)cc(C(F)(F)F)c2)CC1 | 17.8% | 46% | 19.3% | 61.4% | 4.75% (active) | 70.8% | 42.6% | -8.44% (active) | -35.2% (active) | -28.7% (active) | 11.2% | 41% | 36.1% | 24.8% | 81.6% | 11.1% | 64.1% | 22.3% | 50.8% | – |
| CCN(C(=O)N1CCN(c2cc3c(cc2F)c(=O)c(C(=O)O)cn3C2CC2)CC1)c1nc(-c2ccc(C)cc2)cs1 | -1.1% (active) | 14.3% | 5.47% (active) | 38.3% | 6.68% (active) | 7.79% (active) | -2.94% (active) | 21.4% | 14.3% | 17.2% | 14.8% | 11.5% | 21.7% | – | -10.4% (active) | 6.38% (active) | 9.01% (active) | 18.3% | 2.74% (active) | – |
| Cc1cccc(NC(=O)CSc2nc3ccc([N+](=O)[O-])cc3[nH]2)c1 | 98.5% | 70.9% | 80.7% | 97.3% | 82.5% | 61.4% | 63.5% | 78.4% | 77.2% | 96.2% | 55.5% | 83.6% | 99.2% | 59.3% | 88.2% | 87.4% | 72.7% | – | 74.4% | – |
| Cc1cc(N2CCN(C)CC2)nc(NCc2cc(Nc3ccnc4cc(Cl)ccc34)ccc2F)n1 | -67.8% (active) | 27.4% | -20.8% (active) | -29.5% (active) | -10.6% (active) | 12.9% | -40.7% (active) | -4.6% (active) | 10.2% | -32% (active) | -29.6% (active) | 6.32% (active) | -3.76% (active) | 14.9% | 23% | 10.4% | -46.8% (active) | 11% | 18.7% | – |
| C=C(C)[C@@H]1CC[C@]2(CO)CC[C@]3(C)[C@H](CC[C@@H]4[C@@]5(C)CCC(NCCc6ccc(O)cc6)C(C)(C)[C@@H]5CC[C@]43C)[C@@H]12 (stereo not given in full) | -85% (active) | -52.1% (active) | -88.9% (active) | -94.5% (active) | -100% (active) | -58.5% (active) | 6.99% (active) | -41.3% (active) | -43.8% (active) | -46.8% (active) | -53.5% (active) | -79.4% (active) | -72.4% (active) | -89.3% (active) | 75.8% | -85.5% (active) | -95% (active) | -54.5% (active) | -71% (active) | – |
| O=C1c2cc3c(cc2-c2c1c1ccc(Cl)cc1c(=O)n2C[C@H](O)CO)OCO3 | -9.57% (active) | 4.75% (active) | 10.1% | 14.6% | -72.2% (active) | -35.3% (active) | -79.1% (active) | 9.33% (active) | -17.2% (active) | -2.7% (active) | -11.9% (active) | 3.37% (active) | -7.3% (active) | 4.86% (active) | -2% (active) | 8% (active) | -17.3% (active) | 26.2% | 3.2% (active) | – |
| C[C@@H]1O[C@@H](O[C@@H]2C[C@H](c3ccc4c(c3O)C(=O)C3=C(C4=O)[C@@]4(O)C(=O)C[C@](C)(O)C[C@@]4(O)C=C3)O[C@H](C)[C@H]2O)C[C@H](O)[C@@H]1O | 103% | 102% | 94.2% | 101% | 102% | 88.1% | 95% | 93.8% | 91.5% | 76.7% | 92% | 96.7% | 102% | 92% | 106% | 91.2% | 105% | 94.4% | 91.8% | – |
| Fc1ccc2c(c1)c(-c1nc(-c3c[nH]c4ncccc34)cs1)cn2CCCN1CCOCC1 | 60.5% | 55.9% | 73.9% | 66.9% | 42.2% | 56.2% | 51% | 21.8% | 24.8% | 12.1% | 36.6% | 59.7% | 82.3% | 56.2% | 81.6% | 38.6% | 59.8% | 38.3% | 59.2% | – |
| COc1cc2c(c(OC)c1OC)C(=O)N[C@@H]1[C@@H](O)[C@@H](O)[C@H](O)C[C@@H]21 | 117% | 103% | 104% | 98.5% | 99.7% | 94.1% | 112% | 104% | 104% | 95.6% | 102% | 97.3% | 106% | 107% | 99.9% | 111% | 112% | 108% | 108% | – |
| COC(=O)c1ccc2c(c1)c1c(C)c3ccncc3c(C)c1n2C | 13.9% | 34.3% | 36.1% | 32.7% | 14.8% | 13% | -0.17% (active) | 30.4% | 12.9% | -5.73% (active) | – | 28.8% | 44.9% | 22% | 40% | 24% | 39.5% | 35.6% | 29.3% | – |
| CCOC(=O)c1c2c(n3c1NCC3)-c1ccccc1C2=O | 79.3% | – | 98.3% | 96.4% | 97.3% | 89.9% | 100% | 85% | 87.8% | 100% | – | 99.4% | 89.4% | 99.7% | 104% | 67.3% | 92.1% | 106% | 102% | 39.8% |
| Cc1nn(-c2ccccc2)c(N2CCCCC2)c1/C=N/NC(=O)Cn1c(=O)sc2ccccc21 | 88.9% | – | 85% | 88.5% | 66.8% | 34.7% | 80.7% | 84.7% | 54.7% | 93.9% | 65% | 81.1% | 82.9% | 79.3% | 89% | 67.2% | 81.9% | 78.7% | 74.9% | 48.1% |
| O=C(N=Nc1c(O)[nH]c2ccccc12)Nc1ccc(Cl)cc1 | 99.7% | – | 97.1% | 101% | 80.5% | 89.2% | 77.6% | -8.91% (active) | 87.3% | 79.1% | 56.1% | 102% | 86% | 98.2% | 96.5% | 80.2% | 97.5% | 95.1% | 110% | 69.2% |

From PubChem BioAssay (NCI)
